# According to ChEMBL document CHEMBL4513146, “CO-ADD screening of Karazin Kharkiv National University (Ukraine) compounds”:
# Results with a measured potency or affinity are listed apart.
# Experiments:
# [1] = test system: Staphylococcus aureus; conditions: Concentration 32 ug.mL-1;; ASSAY_TEST Inhibition of Bacterial Growth; detection method Absorption (OD600); MEDIA CAMHB; plate type 384well; NBS; CORNING #3640; time 18 hr
# [2] = test system: Escherichia coli; conditions: Concentration 32 ug.mL-1;; ASSAY_TEST Inhibition of Bacterial Growth; detection method Absorption (OD600); MEDIA CAMHB; plate type 384well; NBS; CORNING #3640; time 18 hr
Structure (SMILES),Inhibition [1] [%],Inhibition [2] [%]
CCCCn1c(=O)c2sccc2n2c(=O)n(CC(=O)N3CCCC(C(=O)OCC)C3)nc12 (centres undefined),0.89,-5.26
CC1CCN(C(=O)Cn2nc3n(Cc4cccs4)c(=O)c4sccc4n3c2=O)CC1,3.66,-8.96
CCOc1ccccc1NC(=O)Cn1nc2c(Sc3ccccc3)nccn2c1=O,-2.46,-5.85
Cc1cccc(-c2nc(CSc3nc4ccccc4n4c(C(C)C)nnc34)c(C)o2)c1,9.08,2.13
COc1ccc(CNC(=O)Cn2nc3c(Oc4ccccc4C)nccn3c2=O)cc1,1.68,-7.69
O=C(CSc1nnc2c(=O)n(-c3ccccc3)ccn12)Nc1cccc(Cl)c1,1.05,-12.66
O=C(Cn1nc2ccc(C(=O)NCc3ccccc3)cn2c1=O)Nc1ccc(Br)cc1,3.47,-7.68
CCc1ccc(NC(=O)Cn2nc3c(Sc4ccccc4)nccn3c2=O)cc1,6.66,-4.33
O=C(Cn1nc2c3cc(-c4ccc(F)cc4)nn3ccn2c1=O)Nc1ccccc1,-11.01,-1.34
COC(=O)c1ccccc1NC(=O)Cn1nc2c(SC3CCCCC3)nccn2c1=O,-10.07,-11.96
Cc1ccc(Cl)cc1NC(=O)Cn1nc2c(N3CCOCC3)nc3ccccc3n2c1=O,-1.67,-9.52
Cc1ccccc1N1CCN(c2nccn3c(=O)n(CC(=O)Nc4cccc(C(C)C)c4)nc23)CC1,14.78,-9.47
N#Cc1cccc(Cn2nc3ccc(S(=O)(=O)N4CCCCCC4)cn3c2=O)c1,10.44,-2.41
Cc1nnc2ccc(S(=O)(=O)N(Cc3ccccc3F)c3ccc(F)cc3)cn12,-2.33,-7.33
Cc1ccc(-c2ccc3nn(CC(=O)Nc4cccc(Cl)c4)c(=O)n3n2)cc1C,-4.46,-9.75
N#Cc1cccc(NC(=O)CSc2nnc3c4cc(-c5ccc(F)cc5)nn4ccn23)c1,11.69,-2.69
O=c1c2nnc(-c3cccc([N+](=O)[O-])c3)n2ccn1-c1ccc(F)cc1,13.28,-1.02
